Screening data as filed in PubChem BioAssay.
In the library only some 5.4% were active in any assay of this set; here they are far more common.
MARV entry inh: inhibitors of Marburg virus binding or cell entry; Potency, µM (titrated, usually from 37.8 µM), inactives show top-dose activity change, negative = inhibition, most hits filed as inhibitors; AID 540276; Marburg virus pseudotyped entry inhibition, cell reporter; 300,000 compounds, 1.8% hits; calls by dose curve; tested in HEK293 cells
VACV Venus inh: inhibitors of vaccinia virus (Venus reporter) | Vaccinia virus Venus reporter expression, fluorescence | Potency, µM (doses to about 36.5 µM), for inactives: top-dose activity change, negative = inhibition, actives largely listed as inhibitors | 330,000 compounds, 0.46% hits | AID 720580; calls by dose curve; tested in A549 cells; note: nearly all actives have a fitted effect of over 30% in size
FMDV inh: antivirals against foot and mouth disease virus; Potency, µM (series often up to 57.9 µM), for the others: top-dose activity change, negative = inhibition, usual class: inhibitors; AID 1159524; 410,000 compounds, 1.2% hits; FMDV antiviral cell-based qHTS; calls by dose curve; tested in HEK293T cells; note: read-out not given here; nearly all actives have a fitted effect of over 45% in size
Vaccinia mCherry: inhibitors of vaccinia virus infection (mCherry reporter signal); Vaccinia virus mCherry reporter infection, fluorescence; Potency, µM (top dose mostly 36.5 µM), without a hit: at the top dose activity change, negative = inhibition, most hits filed as inhibitors; AID 720579; 310,000 compounds, 0.63% hits; calls by dose curve; tested in A549 cells; note: nearly all actives have a fitted effect of over 35% in size
Lassa entry inh: inhibitors of Lassa virus binding or cell entry; 300,000 compounds, 1.2% hits; Lassa virus pseudotype entry inhibition, cell reporter; Potency, µM (top dose mostly 37.9 µM), inactives show at the top dose activity change, negative = inhibition, usual class: inhibitors; calls by dose curve; tested in HEK293 cells; note: nearly all actives have a fitted effect of over 50% in size
Sm TGR block: S. mansoni TGR enzyme inhibition | purified TGR, DTNB reduction, TNB absorbance 405 nm | Potency, µM (top dose mostly 114 µM), without a hit: at the highest dose activity change, negative = inhibition, actives largely listed as inhibitors | 360,000 compounds, 3% hits | AID 485364; active = well fitted inhibition curve with a large enough effect; inconclusive = small, poorly fitted or top-dose-only effect; inactive = no such curve, though single readings can be large or run the other way; note: nearly all actives have a fitted effect of over 60% in size
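Kinetic colorimetric format: TGR-catalysed, NADPH-driven DTNB reduction monitored via TNB absorbance. Enzyme dispensed at 20 nM; compound exposure 15 min at room temperature before reaction start.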
Active calls of the source: *; i = inactive; ? = inconclusive; nt = no result shown; ! = not confirmed by another sample; [ ] = dose if it differs, or a comment. % is set by controls: 0 for no effect and ±100 for the full control effect; potency is the fitted concentration of half-maximal effect.

SMILES | MARV entry inh | VACV Venus inh | FMDV inh | Vaccinia mCherry | Lassa entry inh | Sm TGR block
CCOc1ccc(-c2nnc3n2N=C(c2ccc(OC)cc2)CS3)cc1 | -41% | nt | 18% | nt | ? | 3%
CCCN(Cc1cccs1)C(=O)Nc1ccc(F)c(Cl)c1 | -17%[46.1 µM] | -6% | 7% | -2% | 1%[46.1 µM] | 1%
CN(O)/C=C1\C(=O)Nc2ccccc21 | -3% | -11% | -21% | nt | 1% | 1%
CS(=O)(=O)N(CC(=O)N1CCCC1)Cc1ccc(F)cc1 | nt | nt | 4% | nt | nt | 40µM*
CN(CCO)C(=O)c1ccc(-c2nn(C)c(=O)c3ccccc23)cc1 | ? | -19% | -20% | i | 0% | 2%
Cn1ncc(SCc2ccccc2)c(Cl)c1=O | ? | -19% | ? | -10% | ? | 6%
COc1cccc(CNC(=O)C(=O)NCC(c2ccco2)S(=O)(=O)c2ccccc2)c1 (configuration not stated) | nt | -13% | ? | -11% | -19%[46.1 µM] | -6%
COc1ccccc1N1CCN(CCCCNS(=O)(=O)c2cccc3c(N(C)C)cccc23)CC1 | 7.1µM* | nt | nt | nt | 15µM* | nt
O=c1oc2ccc(Br)cc2cc1S(=O)(=O)c1ccc(F)cc1 | -6% | -9% | 28µM* | i | -19% | -7%
Cc1cc(C)cc(C(=O)N2CC(C)SC2=Nc2cccc(S(=O)(=O)N(C)C)c2)c1 (configuration not stated) | ? | -26% | -25% | ? | ? | 1%
Cc1ccccc1OCC(=O)NNC(=O)C1CCN(c2ncnc3sc(C)c(C)c23)CC1 | ? | -25% | ? | -17% | -18% | 10%
COc1ccc(-c2c[n+]3c(n2-c2ccc(C)cc2)CCCCC3)cc1 | 7.1µM* | -18% | ? | i | 5µM* | 7%
O=C(O)c1ccc(N/N=C/c2cccc(F)c2)cc1 | 10µM* | 4% | -38% | -5% | ? | -16%
Nn1cnnc1N/N=C\c1ccc(-c2ccccc2[N+](=O)[O-])o1 | ? | -26% | 1% | ? | 14µM* | -18%
Cc1cccc(N2CCN(C(=O)C3CCN(S(=O)(=O)c4cn(C)cn4)CC3)CC2)c1C | nt | -16% | -18% | -21% | -9%[46.1 µM] | -12%
O=C1N=C(N2CCCC2C(=O)O)S/C1=C\c1ccco1 (configuration not stated) | -8%[46.1 µM] | 3% | -1% | 7% | 7% | 7.1µM*
CCOc1ccc(N(CC(=O)N2CCCCCC2)S(=O)(=O)c2ccc(C)cc2)cc1 | -50% | -1% | 30% | -3% | 3.5µM* | 0%
O=C(/C=C/c1cccc([N+](=O)[O-])c1)n1cnc2ccccc21 | ? | -18% | 14µM* | -9% | ? | 6%
O=C(Oc1c(CN2CCOCC2)cc(Cl)c2cccnc12)c1ccccc1F | ? | 10µM* | -16% | 7.9µM* | ? | 1%
Cc1ccc(S(=O)(=O)C(c2ccccc2)c2c(C)noc2C)cc1 (configuration not stated) | 0.63µM* | -15% | -27% | -10% | 0% | -3%
COc1cccc(C(=O)CN2CCN(S(=O)(=O)c3cccc([N+](=O)[O-])c3)CC2)c1 | nt | -14% | -23% | ? | nt | 18µM*
O=C(O)c1ccccc1C(=O)OCCc1cc2ccccc2c(=O)o1 | nt | -5% | 28% | i | nt | -13%
CN(Cc1ccon1)C(=O)CC1C(=O)NCCN1Cc1cccc(Oc2ccccc2)c1 (configuration not stated) | nt | nt | -22% | nt | nt | ?
S=C(Nc1cccnc1)Nc1cccc2cnccc12 | -13%[46.1 µM] | -5% | 3% | -7% | 7% | 45µM*
CCc1nn2c(=O)cc(COC(=O)c3ccc(NC(=O)c4cccs4)cc3)nc2s1 | nt | -10% | -21% | -13% | 18%[46.1 µM] | 4%
SMILES | MARV entry inh | VACV Venus inh | FMDV inh | Vaccinia mCherry | Lassa entry inh | Sm TGR block
Cc1cccc(C)c1-n1ncc(C(=O)O)c1C1CCN(C(=O)OC(C)(C)C)CC1 | 3%[46.1 µM] | 4% | -13% | 7% | 29%[46.1 µM] | 5%
O=C(c1ccco1)N1CCN(S(=O)(=O)Cc2ccccc2Cl)CC1 | -7%[46.1 µM] | -18% | -4% | i | 8% | 32µM*
COc1cc2c(cc1OC)C1=C(C#N)CN(CC(=O)O)CN1CC2 | nt | 3% | 2% | 31% | nt | 35µM*
COc1ccc(Cn2c(C(=O)O)c(CNCc3ccco3)c3ccc(C)cc32)cc1 | nt | -7% | -6% | -4% | ? | 0%
Cc1ccc(S(=O)(=O)c2cnc(SCC(=O)Nc3cccc(Cl)c3)nc2N)cc1C | ? | -9% | ? | -13% | -4%[46.1 µM] | 0%
COc1cc(NC2c3ncccc3C(=O)N2Cc2ccco2)cc(OC)c1 (configuration not stated) | -11% | nt | 4% | nt | -32% | 45µM*
CN(C)NC1CCS(=O)(=O)C1 (configuration not stated) | -2% | -7% | nt | i | 7% | 1.6µM*
Cc1ccc(NCC(=O)N/N=C\c2ccc[nH]2)cc1 | 3.2µM* | -18% | 21% | ? | ? | 9%
CN(C)/C=C1/C=C(c2ccccc2)OC1=O | 1% | nt | 0% | nt | 1% | 32µM*
COC(=O)c1cc(NC(=O)c2nn(C)c3c2CSc2ccccc2-3)cc(C(=O)OC)c1 | ? | -4% | -4% | -14% | 8%[46.1 µM] | 8%
O=C(O)/C=C/c1ccc2ccccc2n1 | ? | -16% | nt | ? | -3% | 8%
N#CC1=C2SCN(c3ccccc3)CN2C(=O)CC1c1ccccc1Cl (configuration not stated) | nt | -17% | -21% | -5% | nt | 22µM*
Cc1ccc(Nc2cc(C)nc(N3CCOCC3)n2)cc1 | 5.6µM* | -26% | 11% | i | 23% | -25%
Cc1ccc(CNC(=O)C2CCC(=O)N(CC3CCCCC3)C2)o1 (configuration not stated) | 1% | -5% | -10% | i | ? | 28µM*
COc1ccccc1NS(=O)(=O)c1cccc(NC(=O)Nc2ccccc2)c1 | ? | ? | ? | -13% | 15µM* | -3%
Cn1cnc([N+](=O)[O-])c1Sc1nc(N)nc2c1ncn2C1CC(O)C(CO)O1 (configuration not stated) | ? | ? | ? | 6.3µM* | ? | nt
